Hits are enriched below; roughly 0.85% of the tested compounds scored in any of these assays.
FBPA coupling cs: counter-screen for Giardia aldolase inhibitors: coupling enzyme system; coupling enzyme system counterscreen, AmpLite Red fluorescence; activity change, negative = inhibition, % at 58.2 µM, hits read low; 290,000 tested, 0.67% active; AID 2472; in the data active = activity change below about -30%
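Counterscreen of the coupled detection system alone, without aldolase: glyceraldehyde-3-phosphate coupling enzymes plus AmpLite Red readout. Compounds at 57.5 uM final, 10 min RT preincubation, 20 min RT reaction, fluorescence 525/598 nm.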
GAA inhib: blocks human lysosomal alpha-glucosidase | 200,000 tested, 0.005% active | P10253 | Potency, µM (doses to about 76.9 µM), hits mostly inhibitors | purified human GAA, 4-MU-alpha-glucoside fluorescence
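Endpoint fluorogenic read: 20 min room-temperature reaction of 4 nM human alpha-glucosidase with 400 uM 4-methylumbelliferyl-alpha-D-pyranoside, pH 5.0, quenched with 1M NaOH/1M glycine pH 10. AC50 from Hill modeling.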
B2AR arrestin: recruits beta-arrestin to the human beta2-adrenergic receptor; P07550; beta-arrestin recruitment to beta2AR, cell-based reporter; Potency, µM (doses to about 46.1 µM), usual class: activators; 330,000 tested, 0.02% active; AID 492947; also: nearly all actives have a fitted effect of over 65% in size
Target sequence (P07550 whole entry, looked up): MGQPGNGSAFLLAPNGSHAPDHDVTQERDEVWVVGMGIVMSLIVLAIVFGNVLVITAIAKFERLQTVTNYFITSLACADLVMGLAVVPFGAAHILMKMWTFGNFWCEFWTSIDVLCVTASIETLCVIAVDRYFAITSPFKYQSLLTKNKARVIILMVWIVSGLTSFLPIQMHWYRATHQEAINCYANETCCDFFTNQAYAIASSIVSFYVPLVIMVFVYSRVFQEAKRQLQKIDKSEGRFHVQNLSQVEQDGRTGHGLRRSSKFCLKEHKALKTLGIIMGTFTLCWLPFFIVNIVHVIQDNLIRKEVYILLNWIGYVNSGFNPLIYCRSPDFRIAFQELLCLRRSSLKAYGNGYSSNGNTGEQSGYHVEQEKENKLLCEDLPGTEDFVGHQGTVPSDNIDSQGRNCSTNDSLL
GAA glycogen: inhibitors or activators of human alpha-glucosidase glycogen cleavage; recombinant GAA, glycogen substrate, Amplex Red glucose oxidase fluorescence; P10253; Potency, µM (top dose mostly 76.4 µM), most hits filed as inhibitors; 300,000 tested, 0.38% active;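 also: the screen sought inhibitors and activators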
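Recombinant human enzyme (4 nM); glycogen substrate; 37 C, 40 min, pH 5.0. Readout: coupled glucose oxidase/Amplex Red fluorescence.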
aGlu spleen mod: inhibitors or activators of human alpha-glucosidase in spleen homogenate; P10253; human spleen homogenate, 4-MU-alpha-glucoside fluorescence; Potency, µM (highest dose often 79.9 µM), usual class: inhibitors; 240,000 tested, 0.006% active; AID 2112
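Human spleen homogenate (1 ug) incubated with compounds and 1 mM 4-methylumbelliferyl-alpha-D-glucopyranoside in pH 5.0 citrate/phosphate buffer, 37 C, 40 min. Stopped at pH 10; 4-MU fluorescence (Ex 365/Em 440 nm); AC50 by Hill fit.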
A number is an active result; – = inactive; ? = inconclusive; · = not tested or not shown; ! = repeats disagree; [ ] = dose if it differs, or a comment. Unless noted, calls follow the shape of the dose curve; as a rule, active = well fitted curve in the direction sought with a large enough effect; inconclusive = small, poorly fitted or top-dose-only effect, or another doubt; inactive = no such curve, though single readings can be large; an effect the other way counts as inactive or inconclusive.

SMILES	FBPA coupling cs	GAA inhib	B2AR arrestin	GAA glycogen	aGlu spleen mod
Cc1cc2cc(C(c3nnnn3Cc3ccccc3)N3CCc4ccccc43)c(=O)[nH]c2cc1C (configuration not stated)	-45	–	–	–	–
CCNc1ncc2nc(-c3cc(F)cc(F)c3)c(=O)n(CCC#N)c2n1	–	·	·	·	–
CCCCCOc1ccc(/C=c2\sc3nc(=O)c(-c4ccccc4)nn3c2=O)cc1OC	–	–	–	–	–
CC(C)C(=O)Nc1ccc(NC(=O)c2cccs2)cn1	-43.5	–	–	–	–
CC(C)NC(=O)CSc1cn(CC(=O)N2CCCCCC2)c2ccccc12	·	·	·	–	·
O=C(NNS(=O)(=O)c1ccccc1)c1cc2cc3ccccc3nc2s1	–	–	–	22.4µM	–
CCOc1ccc(C2C(C#N)=C(N)SC(N)=C2C#N)cc1OCC	–	–	–	–	–
CCN1C(C)=C(C(=O)OC)C(c2ccccc2)N2C(=O)[C@](O)(C(=O)OC)CC(C(C)=O)=C12 (some centres not stated)	–	·	·	·	–[17.4 µM]
C/C(=C\C(=O)c1ccncc1)Nc1ccccc1O	–	–	–	25.1µM	–
CCCOc1ccc(N)cc1N	-66.0	?	–	?	–
COc1ccc([N+](=O)[O-])cc1/C=N/NC(=O)/C(=C\c1cccs1)NC(=O)c1ccccc1	-42	–	–	–	–
Cc1nn(-c2ccccc2)c2[nH]c(=O)c(CNc3ccc(N4CCOCC4)cc3)cc12	–	–	–	20µM	–
CCOC(=O)c1ccc(NC(=O)CCc2c(C)nc3nc[nH]n3c2=O)cc1	·	·	·	–	·
CCCN(C(=O)c1cc2c(s1)-c1ccccc1SC2)c1ccccc1F	·	·	·	–	·
CC(C)(C)c1ccc(S(=O)(=O)/C=C\C#N)cc1	–	·	·	·	–
Cc1ccc(S(=O)(=O)/N=C/c2c(O)ccc3ccccc23)cc1	-32	·	–	·	·
CC1(C)Cc2c(c(-c3ccccc3)[nH]c(=O)c2C#N)CS1	–	–	–	–	–
Cc1[nH]n(C(C)(C)C)c(=O)c1Sc1ccccc1	–	–	–	15.7µM	–
CCN(CC)CCCN1C=C2C(=O)C(C)(OC(=O)c3cccs3)C(=O)C=C2C=C1CCCC(=O)OC (configuration not stated)	–	·	·	·	–[17.4 µM]
C[C@@H]1OC(Oc2ccccc2-c2cc(=O)c3c(O)cc(O)c([C@@H]4O[C@H](CO)[C@@H](O)[C@H](O)[C@H]4O)c3o2)[C@H](O)[C@H](O)[C@H]1O (some centres not stated)	–	·	·	·	–
COc1ccc(OC)c2c1C(=O)C(Cl)=C(Cl)C2=O	-45	·	–	–	–
CCN(CC)c1ccc(-c2nc3cnccn3c2NC2CCCC2)cc1	–	–	–	9.9µM	–
NNC(=O)c1cc2sccc2s1	–	–	–	25µM	–
O=C(CSc1ccccn1)Nc1cccc2ccccc12	-77.0	–	–	–	–
Cc1ccc(C)c(CN2C(=O)COc3ccc(C(=O)c4ccccc4C(=O)O)cc32)c1	-35	–	–	–	–
SMILES	FBPA coupling cs	GAA inhib	B2AR arrestin	GAA glycogen	aGlu spleen mod
C[C@]12CCC(=O)C=C1CC[C@@H]1C2[C@@H](O)C[C@@]2(C)[C@H]1CC[C@]2(O)C(=O)CO (some centres not stated)	–	·	·	·	–
COc1cc(OC)cc(-c2nc3nc(C)c(CCC(=O)Nc4ccc(Cl)cc4)c(C)n3n2)c1	·	·	·	–	·
O=C(NCc1ccccc1)C(c1ccncc1)N(C(=O)c1ccccn1)c1ccccc1 (configuration not stated)	–	·	–	11µM	·
Oc1ccc2ccccc2c1C=NCc1ccccc1	-32	·	–	–	–
Cc1ccccc1N(C(=O)c1ccccn1)C(C(=O)NCc1ccccc1)c1ccncc1 (configuration not stated)	–	·	–	–	·
Cc1ccsc1C1C(C#N)=C(N)N(N(C)C)C2=C1C(=O)CCC2 (configuration not stated)	-44	–	–	–	·
CCCCCCCCCCCCCCCC(=O)NCCCC(=O)O	–	·	·	·	–
O=C(Nc1ccccc1C(=O)N/N=C/c1ccc(F)cc1)c1ccccc1Br	-32.5	–	–	–	–
COc1ccc(C(=O)Nc2ccc(NC(=O)c3cccs3)cn2)cc1	–	·	–	–	·
CC1=C(C(=O)O)N2C(=O)[C@@H](NC(=O)[C@@H](N)c3ccccc3)[C@@H]2SC1	–	·	·	·	–
N#Cc1ccc(-c2c(-c3ccccc3)ncc3cc(F)ccc23)cc1	·	·	–	·	·
Cc1ccc2[nH]c(=O)c(C(c3nnnn3Cc3ccccc3)N3CCc4ccccc43)cc2c1 (configuration not stated)	-33	–	–	–	–
COc1cc2sc(C)nc2c2ccccc12	-32.0	·	–	–	·
CCOC(=O)CCN1C(=O)[C@H]2[C@H]3[C@H](O)[C@H](O)C/C(=N/OCc4ccccc4)[C@H]3CC[C@@H]2C1=O	–	·	·	·	–[17.4 µM]
CCOc1ccccc1C1C(C#N)=C(N)SC(N)=C1C#N	-31	–	–	–	–
CN1CC=C2C(C#N)=C(N)C(C#N)(C#N)[C@H](c3cccc(Cl)c3)C2C1 (some centres not stated)	-36	?	–	–	–
Oc1ccc(N2CCN(c3nc(-c4cccs4)nc4ccccc34)CC2)cc1	–	·	–	25µM	–
Cc1cccn2c(=O)c3cc(C(N)=S)c(=N)n(CCCOC(C)C)c3nc12	–	?	–	–	?
CN1CCN(c2nc(-c3cccs3)nc3ccccc23)CC1	–	–	–	–	–
Cc1cc(Nc2ccc(Cl)cc2)n(-c2ccccc2)n1	–	–	–	?	–
Cc1nc2c(ccc3c2ccc2nc(C)sc23)s1	–	–	–	–	–
[N-]=C=C1C(=S)NC(=O)[C@H]([n+]2ccccc2)[C@H]1c1ccc(Cl)cc1	–	–	–	–	–
Cc1ccccc1Nc1c(N)c(=O)oc2ccccc12	–	–	–	17.8µM	–
CCC(C)(C)n1nnnc1C(c1cc2cc(C)ccc2[nH]c1=O)N1CCCc2ccccc21 (configuration not stated)	–	–	–	–	–
O=C(COc1cccc(C(F)(F)F)c1)N1CCN(c2ccc(O)cc2)CC1	–	–	–	2µM	–
O=C1C[C@H](c2ccccc2Cl)N1S(=O)(=O)c1ccccc1[N+](=O)[O-]	–	·	·	·	–
CN1CCc2cccc3c2[C@H]1Cc1ccc(O)c(O)c1-3	–	–[15.4 µM]	?	7.9µM	–
CN1c2ccccc2C(C)(C)C12C=Nc1c(cc(N3CCOCC3)c3ccccc13)O2 (configuration not stated)	-65.9	–	–	–	–
Cc1cc(C)cc(N=Cc2[nH]c3ccc(Br)c(Cl)c3c2O)c1	–	–	–	?	–

Screening results as filed in PubChem.
